# Measurements reported in PubChem BioAssay (NCI).
# This is part of a sample that, as a whole, favours compounds with a hit. Of some 83,000 tested, about 20% had one in any assay.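 Cell lines were cultured in 96-well plates, exposed to a single compound concentration, and assessed for percent growth 48 hours later.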 A number with no mark means an inactive call. Active and inactive are the calls of the source. How the source made its calls: active means growth percent below 10; inactive means the rest.
# Columns and labels:
# Assay in all cases: NCI-60 one-dose screen, 48 h (100 = growth as untreated, 0 = no growth, -100 = all killed)
# DU-145 prostate = conditions: 10 µM unless noted
# K-562 leukemia = conditions: 10 µM unless noted
# MALME-3M melanoma = conditions: 10 µM unless noted
# MDA-MB-231 breast = conditions: 10 µM unless noted
# RXF 393 renal = conditions: 10 µM unless noted
# SF-268 CNS = conditions: 10 µM unless noted
# SF-295 CNS = conditions: 10 µM unless noted
# SF-539 CNS = conditions: 10 µM unless noted
# UACC-257 melanoma = conditions: 10 µM unless noted
# M14 melanoma = conditions: 10 µM unless noted
# HCT-15 colon = conditions: 10 µM unless noted
# HT29 colon = conditions: 10 µM unless noted
# SNB-75 CNS = conditions: 10 µM unless noted
# U251 CNS = conditions: 10 µM unless noted
# PC-3 prostate = conditions: 10 µM unless noted
# SK-MEL-5 melanoma = conditions: 10 µM unless noted
# UACC-62 melanoma = conditions: 10 µM unless noted
# SK-MEL-28 melanoma = conditions: 10 µM unless noted
# LOX IMVI melanoma = conditions: 10 µM
# SNB-19 CNS = conditions: 10 µM unless noted
Structure (SMILES),growth (DU-145 prostate),growth (K-562 leukemia),growth (MALME-3M melanoma),growth (MDA-MB-231 breast),growth (RXF 393 renal),growth (SF-268 CNS),growth (SF-295 CNS),growth (SF-539 CNS),growth (UACC-257 melanoma),growth (M14 melanoma),growth (HCT-15 colon),growth (HT29 colon),growth (SNB-75 CNS),growth (U251 CNS),growth (PC-3 prostate),growth (SK-MEL-5 melanoma),growth (UACC-62 melanoma),growth (SK-MEL-28 melanoma),growth (LOX IMVI melanoma),growth (SNB-19 CNS)
CCCCCCCS(=O)(=O)N1CCCC(C(=O)Nc2nc3ccc(NC(=O)c4ccc(F)c(OC)c4F)cc3s2)C1 (stereo not given),63.5%,61.8%,35.4%,14.7%,-48.1% (active),63.1%,48.7%,25.8%,69%,72.5%,59.6%,60.2%,64.7%,38.6%,40.3%,55%,52.6%,74.2%,–,–
Cc1cccc(NC(=O)[C@]23CCC(C)(C)CC2C2=CCC4[C@@]5(C)C[C@@H](O)[C@H](O)[C@@](C)(CO)C5CC[C@@]4(C)[C@]2(C)CC3)c1 (stereo not given in full),32.2%,15.5%,28.3%,-19.1% (active),-49% (active),41%,4.56% (active),-2.33% (active),39.8%,36.1%,-5.5% (active),-56.1% (active),43.7%,27.8%,13.3%,-90.7% (active),20.3%,32.5%,-75.2% (active),–
COc1ccc(C2=NN(c3ccccc3)C(c3ccc(OC)c(OCc4ccccc4)c3)C2)cc1OC (stereo not given),105%,95%,92.6%,100%,98.1%,96.5%,107%,99.9%,103%,104%,83.8%,70.5%,90.6%,92.4%,98%,94.1%,81.8%,115%,–,–
COc1ccc2c(c1)C(=N/N=C(\C)c1ccc(OC)c(S(N)(=O)=O)c1)C(=O)N2,105%,103%,93.7%,75.1%,80.4%,97.5%,86.4%,86.8%,96.7%,92.4%,98.2%,96.3%,66.3%,74.4%,83.3%,91.5%,77.5%,94.1%,–,–
CC(=O)OC[C@@]1(C)C2CC[C@]3(C)C(CC=C4C5CC(C)(C)CC[C@]5(C(=O)Nc5ccc(F)cc5)CC[C@]43C)[C@@]2(C)C[C@@H](OC(C)=O)[C@@H]1OC(C)=O (stereo not given in full),47.4%,22.4%,58.2%,65.5%,87.4%,57.4%,23.4%,40.2%,26.8%,48.1%,33.8%,34.7%,54.4%,40.3%,34.5%,8.24% (active),30.3%,58.6%,11.1%,–
COc1ccc(-c2nc3ccc(C(=O)NN4C(=O)c5ccc([N+](=O)[O-])cc5C4=O)cc3[nH]2)cc1,109%,102%,87.9%,90.1%,68.4%,105%,88.2%,91.1%,94.2%,93.7%,95.9%,87.1%,83.3%,97%,90.5%,83.1%,80.2%,95.6%,–,–
COCOc1cc2c(=O)c(C)c(C(=O)N[C@@H](Cc3ccccc3)C(O)C(=O)NCc3ccccc3)oc2cc1OC (stereo not given in full),57.3%,40.6%,-27.7% (active),25.6%,-17.2% (active),1.19% (active),83.5%,-79.7% (active),30.2%,65.2%,84.3%,43.3%,3.85% (active),-36.6% (active),73.4%,10.6%,-14.8% (active),38.9%,–,–
COc1ccc(-c2nc(SCC(C)C)nc(NCCc3c[nH]c4ccccc34)c2C#N)cc1,77.2%,33.1%,87.3%,36.5%,-8.09% (active),58.1%,45%,48%,98.1%,81.2%,29.4%,35%,74.1%,40.7%,24%,37.2%,76.2%,71.5%,46.1%,–
COCOc1cc2oc(C(=O)N[C@@H](Cc3ccccc3)C(O)C(=O)NCc3ccccc3)c(C)c(=O)c2cc1OCOC (stereo not given in full),52.8%,90.4%,22.3%,20.7%,-23.7% (active),65.8%,89%,24.7%,61.1%,82.9%,94.4%,77.5%,21.7%,41.3%,101%,49.9%,63.6%,70.9%,–,–
CC(=O)Nc1ccc(-c2nc3cc(-c4ccc(O)cc4)ccc3n2C)cc1,54.9%,15.5%,68.4%,53.4%,66.7%,68.1%,47.1%,49.2%,80.8%,63.9%,36.8%,53.6%,44.1%,59.9%,74.6%,78.3%,51.4%,74.3%,–,–
CCC(C)(C)c1ccc(OCCCCN2CCN(c3ccncc3)CC2)cc1,60.8%,-1.88% (active),-85% (active),-30.9% (active),-7.66% (active),66.7%,-35.6% (active),-36% (active),37.5%,-56.6% (active),-1.1% (active),6.61% (active),69.5%,-11.8% (active),19.3%,-99.4% (active),–,-6.03% (active),-76.8% (active),–
Cn1cc(-c2cc3nc(-c4cn(C)c5ncccc45)cc(N)n3n2)c2cc(Cl)ccc21,-15% (active),-51.3% (active),-97.4% (active),-96.2% (active),-84.2% (active),-45% (active),-81.5% (active),-98.5% (active),-76.5% (active),-90.8% (active),-64.5% (active),-55.6% (active),–,-79.7% (active),-82.1% (active),-99.4% (active),-99.6% (active),-99.9% (active),-100% (active),-88.1% (active)
